For the test, the system named is VDR:RXRa (NR concentration 270 nM, RXRa partner concentration 90 nM). Nature of the test: PBM binding z-score (relative to random genomic background probes); higher = stronger binding; sequences stand for … in GC…GCGATTGACAGCGTAGAATGAAGG
The protocol:
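Protein-binding microarray (Agilent 4x180K custom design, double-stranded 60-nt probes: 5' GC cap, 34-nt variable region, 24-nt constant primer region; full probe sequence given). Purified or IVT nuclear receptor:RXRα heterodimers (3:1 NR:RXRα, mostly 270:90 nM) or homodimers were incubated for 1 h in PBS with 2% milk and no ligand, then detected with Alexa488 antibodies. Fluorescence from o1-orientation probes (~5 replicates averaged) was converted to z-scores against 500 random hg19 background probes. Variable regions are seed direct-repeat (DR0–DR5) sites, all their single-nucleotide variants and half-site ablations.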
Sequence TCGAGTAGGTTAGGGGCACTCAGAATGGCGTCGA came in with a PBM binding z-score of -0.143.

As to CGTCCAAGGTCAAGGTCAGGGAAAGAGACTCGAA, the PBM binding z-score is 4.97.

In turn, CAAACTCGGTCAAGAGGTCAAAGTCCGCTTCCCG yielded a PBM binding z-score of 5.41.

GCTATTAGTTGAAAGGGCAACAGAATGATTCTCG: the PBM binding z-score is 0.688.

TCGAGTAGGTTAGGGGCATCCAGAATGGCGTCGA gave a PBM binding z-score of 0.536.

The sequence ATCTCTAGGTGACCAAGTTCAGTGAATGCCGAAC showed a PBM binding z-score of 4.77.

Sequence CCGACTGGGGCAAGCTTACCATAACGCACAGCCA registered a PBM binding z-score of -0.753.

For TCAGACAGGTGAAGGTAACTCGGGTACGCAGTCG, the PBM binding z-score was determined as 1.45.

As for AGTCAAAATTCATCTAGGTAACGTAAGATATGCT, the PBM binding z-score was -0.0109.

As to CCTTACGGGTCACTCCAGGTTATGGCATCGGAGT, the PBM binding z-score came out at 4.08.

As for TCTTGTAGATCATGCAGGTTAAGAAAGCCTGAGT, the PBM binding z-score came out at 0.976.

The sequence CAACCTAGGTCACAGAGGTCAAAGTCCGTGCGTA came in with a PBM binding z-score of 8.21.

CCTTACGGGTGAAGGTTATAGCACGGGTGGTACG registered a PBM binding z-score of 0.0707.

For TGTCAAAGTTCAAAGGTAACGTATGTATCCACAC, the PBM binding z-score stood at 5.14.

Sequence CCAGACTGGTGAAAGGTAACTCAGTCTGGTACGC had a PBM binding z-score of -0.0185.

Consider GCTGCTTGGTCAGGTTGGTCAGCTAACGGGTACG, for which the PBM binding z-score was -0.35.

For CGTCCAGGGTCAAGGTCAGTGAAAGAGACTCGAA, the PBM binding z-score came out at 4.79.

CCTTACGGGTCACCAGGTTATAGCACGACGAGCG displayed a PBM binding z-score of 4.64.

The sequence CTACCAGGGTGAACAAGGTCGTTGATTACTATTC displayed a PBM binding z-score of 6.27.

Turning to ATATGTAGGTTGCATCCGGGTCATTCAGGCTATG, the PBM binding z-score was determined as 3.47.

Sequence ACTCGGAGGACACAGGTCAGAGCTACGCCAGTGA had a PBM binding z-score of 0.834.

ATATGTAGGTTAGCTGGGGTCTTTCAGACTAGGC came in with a PBM binding z-score of 1.28.

In the case of AGAACGAGGGCAATGAGTTGATCGCACGGGTGGC, the PBM binding z-score is 5.13.

AATACAGGGTCACTAGGCAAGAGTAGGTACGAAT: the PBM binding z-score stood at 3.97.

In turn, ACTATTAGCTGACTTAGGGCAACCGATACGACGC yielded a PBM binding z-score of -0.114.

In the case of AGAATGAGGTTCTACGTAGATCAGGGAAGAAAGT, the PBM binding z-score was -0.436.

In turn, CATACAGGGTCAGCTAGGCCAGAATAGGGACGGC displayed a PBM binding z-score of 3.8.

The sequence GGAACGAGGACAAAGTTGATAGCATCTGTCGACG displayed a PBM binding z-score of -0.104.

As to TTACCAAGGTAAGCTGAGGTCGTTGATCCAACTC, the PBM binding z-score stood at 2.84.

TAGCCTAGGCCATGCGGGCCAGTATAGTGTCGGC displayed a PBM binding z-score of -1.04.

For the sequence AGTCAAAGTTCATTAGGTAACGTAAGATTCAGCT, the PBM binding z-score is 4.72.

Sequence CCTACTGGGCCAAAAGGGTCATTGATGCCGATAA displayed a PBM binding z-score of 4.44.

Sequence CGAACGAGGGCTTGAGTTGATAGCAAATGCCGAT gave a PBM binding z-score of -0.282.

Regarding AGAACGAGGGCAATCAGTTGATAGCACGGGTGGC, the PBM binding z-score came out at 2.58.

Sequence TCATATGGGTAAACAGGTGAAAGTCCGTAAGTTA registered a PBM binding z-score of 0.583.

With ACTATTAGTTGAGACGAGGGCAATCGATAGGTTG, the PBM binding z-score came to 0.793.

The sequence CCGACTGGGGCATAAGATTACCATAAGCCAGCCC yielded a PBM binding z-score of -0.534.

GCTTACGGGTCAAAGGATATAGCATGAATAGAAT came in with a PBM binding z-score of 3.16.

Consider TCTTGTAGATCAACCGGAGGTTAAGAAAGATCGA, for which the PBM binding z-score came to 0.672.

For the sequence CAAACTAGGTCACCGGCAGGTCAAAGTCCGCATG, the PBM binding z-score stood at 5.36.
